BoNT F protease – BoNT F light chain protease inhibition; Multiplex microsphere protease cleavage assay, flow cytometry; inhibition, % at 10 µM; 360,000 compounds, 0.22% hits; AID 588497; in the data active means inhibition above about 35%, passing the limit was not always enough; inconclusive means no clear call, values can overlap the other calls; further: plate controls were buffer without enzyme for full effect and enzyme alone for no effect
BoNT A protease – BoNT A light chain protease inhibition | multiplex microsphere protease substrate cleavage, flow cytometry | inhibition, % at 10 µM | 360,000 compounds, 0.17% hits; further: plate controls were buffer without enzyme for full effect and enzyme alone for no effect
PriA SSB inh – blocks PriA binding to SSB C-terminal tail; inhibition, % at 33 µM; 430,000 compounds, 0.6% hits; AlphaScreen SSBct-PriA binding, biotinylated peptide; in the data active means inhibition mostly above about 37%, no sharp cut-off; inactive means mostly below about 20%;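 further: plate controls were negative control peptide for no effect and reference peptide for full effect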
Anthrax LF inh2 – anthrax lethal factor protease inhibition; multiplex microsphere protease cleavage assay, LF; inhibition, % at 10 µM; 360,000 compounds, 0.12% hits; further: plate controls were buffer without enzyme for full effect and enzyme alone for no effect
Target sequence (P15917 whole entry, looked up): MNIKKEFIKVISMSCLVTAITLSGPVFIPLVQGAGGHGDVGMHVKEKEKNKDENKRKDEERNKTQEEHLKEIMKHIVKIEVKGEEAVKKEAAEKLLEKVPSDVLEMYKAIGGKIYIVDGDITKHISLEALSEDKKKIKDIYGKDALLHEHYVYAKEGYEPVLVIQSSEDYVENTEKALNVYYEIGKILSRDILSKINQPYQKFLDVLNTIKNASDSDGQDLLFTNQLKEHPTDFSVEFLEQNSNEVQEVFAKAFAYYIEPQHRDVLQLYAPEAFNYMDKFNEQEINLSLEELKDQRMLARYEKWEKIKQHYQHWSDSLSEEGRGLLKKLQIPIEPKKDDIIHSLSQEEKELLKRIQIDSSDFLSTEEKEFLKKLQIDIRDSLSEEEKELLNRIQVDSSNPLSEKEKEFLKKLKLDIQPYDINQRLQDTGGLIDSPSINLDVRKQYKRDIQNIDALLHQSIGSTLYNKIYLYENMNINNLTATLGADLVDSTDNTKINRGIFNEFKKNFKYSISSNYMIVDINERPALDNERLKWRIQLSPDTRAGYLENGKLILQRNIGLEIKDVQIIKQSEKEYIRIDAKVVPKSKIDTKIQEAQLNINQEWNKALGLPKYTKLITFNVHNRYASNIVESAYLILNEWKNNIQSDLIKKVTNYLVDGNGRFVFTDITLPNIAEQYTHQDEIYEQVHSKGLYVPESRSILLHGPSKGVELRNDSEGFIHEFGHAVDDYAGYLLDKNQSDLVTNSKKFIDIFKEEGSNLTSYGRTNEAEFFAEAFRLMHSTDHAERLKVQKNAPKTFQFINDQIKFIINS
Bead autofluor – flagged as autofluorescent in microsphere protease counterscreen. compound autofluorescence counterscreen, microsphere flow cytometry; active compounds read high. fluorescence intensity (concentration not given with the values). 360,000 compounds, 3.1% hits. AID 624483; in the data active means fluorescence intensity above about 16000; inconclusive means no clear call, values can overlap the other calls
The depositor's hits bear a star; i = inactive; ? = inconclusive; . = no result shown. In the library only some 3.1% were active in any assay of this set; here they are far more common. Unless noted, no stated cut-off is given here; in the data, active means inhibition above about 30%; inconclusive means no clear call, values can overlap the other calls; inactive means below that.

SMILES	BoNT F protease	BoNT A protease	PriA SSB inh	Anthrax LF inh2	Bead autofluor
O=C(c1cc(C2CC2)on1)N1CC(N2C(=O)CCC2=O)C1	.	.	-19.0	.	.
CN(C)S(=O)(=O)c1cccc(-n2sc3ccccc3c2=O)c1	-0.8	33.1*	14.5	-6.4	5640
CCOc1cc(NC(=O)CC(C)C)c(OCC)cc1NC(=O)CCn1nnc2ccccc21	-5.3	-1.9	-8.3	-2.4	21013*
CS(=O)(=O)N(Cc1ccccc1)c1ccccc1C(=O)Nc1ccccc1C(=O)NCc1ccco1	-2.5	-1.5	15.5	-5.2	23578*
O=C(CSc1nc2ccccc2c(=O)[nH]1)Nc1ccc(S(=O)(=O)N2CCCC2)cc1	-2.8	?	9.0	0.8	16902*
CCCn1nc(NC(=O)c2ccncc2)c2cc3ccccc3nc21	-6.4	0.2	-13.7	-6.1	5760
CC1(C)CC(C#N)(N2CCOCC2)CCO1 (configuration not stated)	1.5	?	1.7	0.9	19964*
COc1ccc(S(=O)(=O)NCC(C)(O)Cc2ccco2)cc1Cl (configuration not stated)	.	.	0.0	.	.
O=C(COc1ccc(Cl)cc1Cl)NCc1ccncc1	0.3	0.8	-6.4	0.5	19178*
Cc1ccc(S(=O)(=O)N2CCN(C(=O)N3CCOCC3)C2c2ccc(N(C)C)cc2)cc1 (configuration not stated)	5.5	?	-19.0	-2.5	21067*
Nc1c(C(=O)N2CCOCC2)sc2nc3c(cc12)CCCC3	8.6	1.6	-4.2	1.8	5257
Cn1c(C(O)c2ccc(Cl)cc2)nc(Cl)c1Cl (configuration not stated)	0.6	0.6	-3.3	-3.4	3715
Cc1ccccc1N(O)C=C1C=C(Br)C=CC1=O	.	.	-8.0	.	.
O=C(NC1CCN(Cc2ccccc2)CC1)c1cn(-c2cccc(Cl)c2)nn1	.	.	-1.0	.	.
CCCCNC(=O)c1ccc2c(c1)ncn2C1CCCCC1	-4.6	0.9	3.6	4.6	3218
S=C(Nc1ccccc1)Nc1ccc(OCc2ccccc2)cc1	4.5	?	-4.8	-5.6	19054*
O=C(CCCS(=O)(=O)c1ccc(Cl)cc1)Nc1ccc(-c2nc3ccccc3o2)cc1	.	.	10.0	.	.
CN(C)c1cccc(C(=O)NCC(C)(O)Cc2ccco2)c1 (configuration not stated)	.	.	-1.0	.	.
CCOC(=O)c1ccc(S(=O)(=O)N2CCN(CC(=O)NC(=O)NC(C)(C)C)CC2)cc1	-9.6	?	-4.0	-0.1	?
Cc1nc(SCC(=O)NC(C)(C)C)[nH]c(=O)c1C	.	.	-14.0	.	.
COc1coc(C(=O)Nc2ccccc2C(C)C)cc1=O	.	.	-10.0	.	.
OC(Cn1nnc2ccccc21)Cn1c2ccccc2c2ccccc21 (configuration not stated)	.	.	-15.0	.	.
O=C(Nc1nc(-c2ccccn2)cs1)c1cc(S(=O)(=O)N2CCOCC2)ccc1F	-3.9	3.1	83.0*	-1.3	2694
CCc1c(O)nc(SCc2ccccc2)n(C(C)CC)c1=O (configuration not stated)	-1.3	-1.4	-4.6	0.5	21259*
CCC(=O)Nc1nnc(S(=O)(=O)N2c3ccccc3CC2C)s1 (configuration not stated)	-6.0	-0.2	100.5*	1.1	4389
SMILES	BoNT F protease	BoNT A protease	PriA SSB inh	Anthrax LF inh2	Bead autofluor
COc1ccc(-c2c(C)nn(-c3ccccc3)c2N)cc1	5.1	?	11.9	-1.2	20023*
CCOc1ccc(-c2ccc(=O)n(CCNC(=O)CCSc3ccccc3)n2)cc1	.	.	8.0	.	.
O=[N+]([O-])c1cc(F)c(N2CCOCC2)cc1N1CCCCC1	-7.6	-4.6	36.1	-1.8	24982*
CCCCN(CCCC)CC1OCc2ccccc2CO1	-0.7	-0.7	-8.2	1.8	20889*
COC(=O)Nc1ccc(S(=O)(=O)NCCO)cc1	-6.6	-4.1	-6.2	-1.5	18225*
CCCCn1c(CN(C)Cc2ccccc2)nc2c1c(=O)n(C)c(=O)n2C	-2.0	-0.4	-2.0	-5.8	19708*
COc1ccc(CCNC(=O)CC2CCCCN2S(=O)(=O)c2ccc(F)cc2)cc1 (configuration not stated)	.	.	11.0	.	.
Cc1cc(C(F)(F)F)n(-c2nc(C(=O)NNS(=O)(=O)c3ccccc3)cs2)n1	.	.	-14.8	.	.
CN1C(=O)C2C=CC1C1C(=O)N(c3ccccc3)C(=O)C21 (configuration not stated)	3.7	1.8	5.9	-6.6	21330*
CCn1cc(Br)c(C(=O)Nc2ccccc2C(=O)OC)n1	-0.6	-0.1	-11.4	-2.3	1963
COc1ccc(S(=O)(=O)NCC2CCN(C(C)C)CC2)cc1F	.	.	-5.0	.	.
O=C(NCc1ccc2c(c1)OCO2)c1c[nH]c2ccc(S(=O)(=O)N3CCOCC3)cc2c1=O	3.5	1.9	-6.8	-7.3	21299*
CCn1c(SCC(=O)OC)nnc1-c1ccncc1	-12.8	-0.7	9.9	-2.1	4772
Cc1noc(C)c1C(=O)N1CCC(Cc2ccccc2)CC1	1.2	?	-12.5	1.4	22708*
O=C(NCc1ccco1)c1ccccc1NS(=O)(=O)c1ccc(Cl)s1	5.0	0.2	9.3	-1.8	3155
COc1ccc(S(=O)(=O)Nc2ccc(N=Nc3ccccc3)cc2)cc1	.	.	48.0	.	.
Cc1cc(=O)[nH]c(SCCCOc2ccc3c(c2)CCC3)n1	-1.1	0.2	-15.6	3.3	23738*
COc1ccc(O)c(/C=N/NC(=O)CSc2cccc3cccnc23)c1	.	.	i	.	.
Cc1oc(-c2ccccc2F)nc1CN1CCC(C(=O)NCc2ccco2)CC1	1.0	?	5.9	2.5	19776*
Cc1ccc2c(c1Cl)NC(C(=O)O)C1CC(Sc3ccccc3[N+](=O)[O-])C(Cl)C21 (configuration not stated)	-6.8	-2.1	30.0	3.0	5219
O=C([C@H]1CCc2nc[nH]c2C1)N(CCO)Cc1ccccc1	.	.	-1.0	.	.
CCOCC(=O)NCCNC(=O)c1ccc(NC(C)=O)cc1	.	.	-1.0	.	.
O=C(c1ccco1)N1CCN(C(=O)C2CCN(S(=O)(=O)c3cccs3)CC2)CC1	6.5	3.5	-8.6	5.0	18565*
O=C(Nc1ccc(Br)cc1)c1cccnc1N1CCOCC1	-4.9	-0.9	-16.4	-5.4	5509
O=C(Nc1nnc(Cc2ccc3c(c2)OCO3)o1)C1CCCCC1	.	.	-1.0	.	.
SMILES	BoNT F protease	BoNT A protease	PriA SSB inh	Anthrax LF inh2	Bead autofluor
Cc1cc(C(=O)Nc2nnc(-c3cccs3)o2)on1	.	.	-1.0	.	.
CC(=O)OCCCN1C(=O)c2ccc(Br)cc2C1=O	1.1	?	-7.3	-9.5	22144*
COC(=O)C(c1cc(OC)c(O)c(OC)c1)(N1CCNC(C)C1)C(F)(F)F (configuration not stated)	3.7	3.2	-3.0	-4.6	18737*
CCOC(=O)CC(C(=O)OCC)P(=O)(c1ccccc1)c1ccccc1 (configuration not stated)	-4.9	0.5	-11.4	-1.2	2036
C/C(=N\O)C(=O)OC1CC(C)CCC1C(C)C (configuration not stated)	-3.2	-1.2	.	0.4	24312*
Cc1nnsc1C(=O)NCc1cc(-c2cccs2)n(C)n1	.	.	-5.0	.	.
Cc1ccc(-n2nc3c(c2NC(=O)c2cccs2)CS(=O)(=O)C3)c(C)c1	3.0	0.5	-7.6	-1.7	5951
CCn1cc([N+](=O)[O-])c(C(=O)Nc2ccn(Cc3ccccc3F)n2)n1	-1.3	-0.6	-11.0	-1.1	23949*
COc1ccccc1OCC(=O)Nc1ccccn1	2.3	0.8	-12.1	1.0	22764*
O=C(Nc1ccc(-c2cn3ccccc3n2)cc1)c1ccccc1I	.	.	-10.0	.	.
Fc1ccc(-n2ncc3c(N4CCN(C(c5ccccc5)c5ccccc5)CC4)ncnc32)cc1	.	.	-4.0	.	.

Screening results deposited in PubChem BioAssay by several laboratories.
